Measured values taken from PubChem BioAssay (NCI).
The panel holds about 79,000 compounds, 15% with a hit somewhere; the sample as a whole holds those more often. Active and inactive are the calls of the source. No stated cut-off is given here; in the data, active means growth inhibition above about 70%; inactive means the rest.

How the values were obtained:
[1] = NCI Yeast Anticancer Drug Screen. Data for the rad52 strain (AID 147);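 further: 0% = growth of vehicle-treated control cultures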; details: S. cerevisiae rad52 mutant growth inhibition, hits give high values
Outline: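 Growth of repair-deficient yeast cells was compared between compound-treated and vehicle-treated cultures to give percent inhibition.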

[2] = NCI Yeast Anticancer Drug Screen. Data for the wt1 strain (AID 149);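 further: 0% = growth of vehicle-treated wt1 cultures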; details: S. cerevisiae wt1 strain (SPY 50644) growth inhibition, hits give high values
Outline: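 Vehicle-normalised growth inhibition; strain wt1; compound exposure.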

[3] = NCI Yeast Anticancer Drug Screen. Data for the rad50EPP+ strain (AID 151);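 further: 0% = growth of vehicle-treated control cultures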; details: S. cerevisiae rad50 mutant strain, hits give high values
Outline: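 Measured: growth inhibition of rad50EPP+ yeast. Reference: vehicle-treated controls. Screen uses strains with defined genetic alterations in DNA damage repair or cell cycle control.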

[4] = NCI Yeast Anticancer Drug Screen. Data for the mgt1 strain (AID 153); details: S. cerevisiae mgt1 mutant growth inhibition, hits give high values
Outline: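 Compounds were applied to mgt1 mutant yeast, and growth was then compared against vehicle-treated control cultures to give percent inhibition.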

[5] = NCI Yeast Anticancer Drug Screen. Data for the rad50 strain (AID 155);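 further: 0% = growth of vehicle-only cultures of the same strain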; details: S. cerevisiae rad50 strain growth inhibition, hits give high values
Outline: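 A DNA repair-deficient yeast mutant serves as the test organism; compound-induced growth inhibition is calculated against vehicle-treated cells.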

[6] = NCI Yeast Anticancer Drug Screen. Data for the mec2-1 strain (AID 157); details: S. cerevisiae mec2-1 strain, hits give high values
Outline: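 Compounds were applied to mec2-1 yeast cells. Their growth was then compared with that of vehicle-treated cultures to give growth inhibition.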

[7] = NCI Yeast Anticancer Drug Screen. Data for the rad14 strain (AID 159);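 further: 0% = growth of vehicle-treated control cultures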; details: S. cerevisiae rad14 strain growth inhibition, hits give high values
Outline: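 Vehicle-treated cultures served as the baseline for growth inhibition of a DNA repair-mutant yeast strain exposed to each compound.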

[8] = NCI Yeast Anticancer Drug Screen. Data for the sgs1 mgt1 strain (AID 161);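 further: 0% = growth of cultures given vehicle only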; details: S. cerevisiae sgs1 mgt1 strain, hits give high values
Outline: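 Compounds are added to genetically altered yeast, and growth is compared with cultures given vehicle alone to give percent inhibition.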

[9] = NCI Yeast Anticancer Drug Screen. Data for the CLN2oe strain (AID 163);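 further: 0% = growth of vehicle-only control cultures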; details: S. cerevisiae CLN2oe strain, hits give high values
Outline: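 Cells of an engineered yeast line with disturbed cell-cycle regulation are treated with compound. Inhibition of growth is then calculated relative to the vehicle-treated reference.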

[10] = NCI Yeast Anticancer Drug Screen. Data for the cln2 rad14 strain (AID 165);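 further: 0% = growth equal to vehicle treated cultures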; details: S. cerevisiae cln2 rad14 strain, hits give high values
Outline: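 Strain: cln2 rad14 yeast, altered in cell cycle control and DNA damage repair. Read-out: growth inhibition vs vehicle.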

[11] = NCI Yeast Anticancer Drug Screen. Data for the wt2 strain (AID 169);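 further: 0% = growth of vehicle-treated yeast cultures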; details: S. cerevisiae wt2 strain growth inhibition, hits give high values
Outline: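 Growth of compound-treated yeast is measured and expressed as inhibition relative to vehicle-only controls.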

[12] = NCI Yeast Anticancer Drug Screen. Data for the mlh1 strain (AID 171);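 further: 0% = growth of vehicle-treated control cultures of the same strain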; details: S. cerevisiae mlh1 strain growth inhibition, hits give high values
Outline: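 Test agents were incubated with yeast bearing a defined DNA damage repair or cell cycle control alteration; values are growth inhibition normalised to vehicle-treated cultures.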

[13] = NCI Yeast Anticancer Drug Screen. Data for the sgs1 strain (AID 173);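 further: 0% = growth of vehicle-only control cultures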; details: S. cerevisiae sgs1 mutant, hits give high values
Outline: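 Strain with an altered DNA repair or cell cycle pathway exposed to compound. Growth then measured. Value = inhibition versus vehicle control.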

[14] = NCI Yeast Anticancer Drug Screen. Data for the mlh1 rad18 strain (AID 175); details: S. cerevisiae mlh1 rad18 strain growth inhibition, hits give high values
Outline: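 A repair-deficient yeast strain is exposed to test compound, and growth is scored relative to vehicle-treated controls.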

[15] = NCI Yeast Anticancer Drug Screen. Data for the bub3 strain (AID 167); details: S. cerevisiae bub3 mutant strain, hits give high values
Outline: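 Inhibition values come from growth of compound-treated mutant yeast normalised to vehicle-treated controls.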

[16] = NCI Yeast Anticancer Drug Screen. Data for the rad18 strain (AID 177); details: S. cerevisiae rad18 mutant growth inhibition, hits give high values
Outline: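 DNA-repair-defective yeast; compound treatment; growth inhibition scored against vehicle.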

[17] = at 5.0 µM (retest, dose inferred, filed as 0.5)
[18] = at 50.0 µM (retest, dose inferred, filed as 5.0)

Measured: growth inhibition

NC(N)=N/N=C\c1c2ccccc2cc2ccccc12
inactive: [1]; at 1.2 µM -73% | [1]; at 3.7 µM -78% | [1]; at 11.0 µM -50% | [1]; at 33.0 µM 27% | [2]; at 1.2 µM -38% | [2]; at 3.7 µM -29% | [2]; at 11.0 µM -29% | [2]; at 33.0 µM -27% | [3]; at 1.2 µM -28% | [3]; at 3.7 µM -20% | [3]; at 11.0 µM -7% | [3]; at 33.0 µM 6% | [3]; at 100.0 µM 23% | [4]; at 1.2 µM -38% | [4]; at 3.7 µM -54% | [4]; at 11.0 µM -34% | [4]; at 33.0 µM 3% | [5]; at 1.2 µM -16% | [5]; at 3.7 µM -17% | [5]; [17] 22% | [5]; at 11.0 µM -8% | [5]; at 33.0 µM 36% | [5]; [18] 66% | [5]; at 50.0 µM 17.1% | [6]; at 1.2 µM -58% | [6]; at 3.7 µM -37% | [6]; [17] 18% | [6]; at 11.0 µM -45% | [6]; at 33.0 µM -10% | [6]; [18] 42% | [6]; at 50.0 µM 36.9% | [7]; at 1.2 µM -50% | [7]; at 3.7 µM -41% | [7]; at 11.0 µM -45% | [7]; at 33.0 µM 9% | [8]; [17] 8% | [8]; [18] 47% | [8]; at 50.0 µM 33.6% | [9]; at 1.2 µM -29% | [9]; at 3.7 µM 6% | [9]; at 11.0 µM -4% | [9]; at 33.0 µM 18% | [10]; [17] -2% | [10]; [18] 25% | [10]; at 50.0 µM 1.85% | [11]; at 1.2 µM -47% | [11]; at 3.7 µM -64% | [11]; at 11.0 µM -59% | [11]; at 33.0 µM -35% | [12]; at 1.2 µM -61% | [12]; at 3.7 µM -45% | [12]; at 11.0 µM -44% | [12]; at 33.0 µM 11% | [13]; at 1.2 µM -25% | [13]; at 3.7 µM -31% | [13]; at 11.0 µM -44% | [13]; at 33.0 µM -1% | [14]; [17] 29%
active: [1]; at 100.0 µM 94% | [2]; at 100.0 µM 95% | [4]; at 100.0 µM 95% | [5]; at 100.0 µM 94% | [6]; at 100.0 µM 93% | [7]; at 100.0 µM 95% | [9]; at 100.0 µM 78% | [11]; at 100.0 µM 96% | [12]; at 100.0 µM 93% | [13]; at 100.0 µM 93% | [14]; [18] 81% | [14]; at 50.0 µM 72.7%

O=C(/C=C/c1cccc(Br)c1)c1cccs1
active: [1]; at 11.0 µM 74% | [1]; at 33.0 µM 97% | [1]; at 100.0 µM 94% | [2]; at 33.0 µM 98% | [2]; at 100.0 µM 95% | [3]; at 33.0 µM 82% | [3]; at 100.0 µM 85% | [4]; at 11.0 µM 85% | [4]; at 33.0 µM 97% | [4]; at 100.0 µM 92% | [5]; at 11.0 µM 83% | [5]; at 33.0 µM 97% | [5]; [18] 96% | [5]; at 50.0 µM 88.2% | [5]; at 100.0 µM 91% | [6]; at 11.0 µM 75% | [6]; at 33.0 µM 99% | [6]; [18] 98% | [6]; at 50.0 µM 91.5% | [6]; at 100.0 µM 96% | [7]; at 11.0 µM 81% | [7]; at 33.0 µM 96% | [7]; at 100.0 µM 92% | [8]; [18] 96% | [8]; at 50.0 µM 91.8% | [9]; at 11.0 µM 84% | [9]; at 33.0 µM 98% | [9]; at 100.0 µM 96% | [10]; [18] 97% | [15]; at 11.0 µM 94% | [15]; at 33.0 µM 98% | [15]; [18] 98% | [15]; at 50.0 µM 90.8% | [15]; at 100.0 µM 96% | [11]; at 33.0 µM 98% | [11]; at 100.0 µM 95% | [13]; at 11.0 µM 78% | [13]; at 33.0 µM 98% | [13]; at 100.0 µM 94% | [14]; [18] 95% | [14]; at 50.0 µM 87.9% | [16]; at 11.0 µM 91% | [16]; at 33.0 µM 97% | [16]; at 100.0 µM 93%
inactive: [1]; at 1.2 µM -32% | [1]; at 3.7 µM -12% | [2]; at 1.2 µM -15% | [2]; at 3.7 µM -5% | [2]; at 11.0 µM 61% | [3]; at 1.2 µM -9% | [3]; at 3.7 µM -5% | [3]; at 11.0 µM 29% | [4]; at 1.2 µM -1% | [4]; at 3.7 µM 13% | [5]; at 1.2 µM 6% | [5]; at 3.7 µM 10% | [5]; [17] 8% | [6]; at 1.2 µM -16% | [6]; at 3.7 µM 4% | [6]; [17] -9% | [7]; at 1.2 µM -2% | [7]; at 3.7 µM 5% | [8]; [17] 16% | [9]; at 1.2 µM 9% | [9]; at 3.7 µM 10% | [10]; [17] 11% | [10]; at 50.0 µM 46.5% | [15]; at 1.2 µM 30% | [15]; at 3.7 µM 45% | [15]; [17] 36% | [11]; at 1.2 µM -24% | [11]; at 3.7 µM -16% | [11]; at 11.0 µM 67% | [13]; at 1.2 µM -17% | [13]; at 3.7 µM 0% | [14]; [17] 21% | [16]; at 1.2 µM 4% | [16]; at 3.7 µM 26%
